From PubChem BioAssay
Many of the other results were omitted from the sample, so hits are more common in it than they were.
Lassa entry inh – qHTS for Inhibitors of binding or entry into cells for Lassa Virus | Lassa virus pseudotype entry inhibition, cell reporter | Potency, µM (titrated, usually from 37.9 µM), inactives show top-dose activity change, negative = inhibition, usual class: inhibitors | actives 1.2% (n = 300,000) | AID 540256, 2011; calls by dose curve; tested in HEK293 cells; also: potency is read from the fitted curve at half-maximal effect; % is scaled to controls: 0 for no effect and ±100 for the full control effect; nearly all actives have a fitted effect of over 50% in size
Cycloheximide cs – Cycloheximide Counterscreen for Small Molecule Inhibitors of Shiga Toxin; cell reporter, cycloheximide protein synthesis inhibition counterscreen; actives 12% (n = 300,000); max response, %; AID 2314, 2010; in the data active = max response mostly above about 13%, no sharp cut-off; inactive = mostly below about 14%; also: read at 38.3 µM for the half of the compounds with a filed dose; 0% is about no effect
AMA1 RON2 block – qHTS for Inhibitors of AMA1-RON; Towards Development of Antimalarial Drug Lead: Primary Screen; Plasmodium falciparum AMA1 (3D7) - RON2 peptide interaction; AlphaScreen AMA1-biotinylated RON2 peptide binding; Potency, µM (doses to about 58.2 µM), without a hit: top-dose activity change, negative = inhibition, actives largely listed as inhibitors; actives 0.2% (n = 360,000); active = well fitted inhibition curve with a large enough effect; inconclusive = small, poorly fitted or top-dose-only effect; inactive = no such curve, though single readings can be large or run the other way;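 also: potency is read from the fitted curve at half-maximal effect; 0% = vehicle wells and -100% = peptide control; nearly all actives have a fitted effect of over 45% in size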
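AMA1 (3D7) with his tag at 25 nM final met compounds first, then biotinylated RON2 peptide at 25 nM; detection used donor plus acceptor beads, 10 µg/mL apiece, read by AlphaScreen after 30 min at room temperature.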
Shiga toxin inh – A qHTS for Small Molecule Inhibitors of Shiga Toxin; Vero cells, Shiga toxin protein synthesis inhibition reporter; inhibition, % at 38.7 µM; actives 9.2% (n = 290,000); in the data active = inhibition mostly above about 28%, no sharp cut-off; inactive = mostly below about 43%; also: 0% is about no effect
Marburg entry inh – qHTS for inhibitors of binding or entry into cells for Marburg Virus. actives 1.8% (n = 300,000). Potency, µM (top dose mostly 37.8 µM), for the others: at the top dose activity change, negative = inhibition, usual class: inhibitors. Marburg virus pseudotyped entry inhibition, cell reporter. AID 540276, 2011; calls by dose curve; tested in HEK293 cells; also: potency is read from the fitted curve at half-maximal effect; % is scaled to controls: 0 for no effect and ±100 for the full control effect
An asterisk follows results filed as active; ? = inconclusive; · = no result given; [ ] = another dose, or the depositor's remark.

SMILES	Lassa entry inh	Cycloheximide cs	AMA1 RON2 block	Shiga toxin inh	Marburg entry inh
C/C(=N\NC(=O)CN1CCCCC1)c1cccc([N+](=O)[O-])c1	?	·	12%	·	?
CC(C)Cc1ccc(/C=C/C(=O)NC2CC2)cc1	-20%	71*	8%	112*	18%
O=C(C1CCC1)N1CCN(Cc2ccccc2)CC1	1%	-4	3%	-1	?
Cc1ccc(-c2nn(-c3ccccc3)cc2C=C2SC(=S)N(CCS(=O)(=O)O)C2=O)cc1	·	·	32µM*	·	·
O=C1Oc2ccccc2C(=O)/C1=C\N1CCN(c2ccccc2)CC1	-11%	26*	4%	10	-13%[46.1 µM]
O=C(Nc1sc2c(c1-c1nc3ccccc3[nH]1)CCCC2)C1CCCC1	11%	21*	-11%	17	-11%
O=C(OCCOc1cccc(Cl)c1)c1ccc2ncsc2c1	·	17*	22%	34	-3%[46.1 µM]
CC(C)[C@@H](CO)NC(=O)c1ccc2c3n(nc2c1)-c1ccc(Cl)cc1CO3	·	34*	0%	46*	·
COc1ccc(-c2nc(Cn3c(SCc4ccccc4F)nc4ccncc43)c(C)o2)cc1OC	-13%[46.1 µM]	·	·	·	19%[46.1 µM]
CCN(CC)c1ccc(/C=N/Nc2nc3ccccc3[nH]2)c(O)c1	6.3µM*	52*	?	100*	4µM*
Cc1ccc(NC(=O)C(=O)NN)cc1	·	-1	-11%	-3	·
CC(=O)Cc1nsc(Nc2ccc(Cl)cc2)n1	-19%	61*	61%	86*	?
COc1cc(OC)c(N(C)C(=O)Cn2ncc3c([nH]c4ccccc43)c2=O)cc1Cl	-5%[46.1 µM]	·	·	·	·
COc1cccc(NC(=O)CN(C)C(=O)CCCc2nc3ccccc3c(=O)[nH]2)c1	·	·	-3%	·	·
CSC1=C(C#N)[C@H](c2ccc(C)s2)CC(=O)N1	·	·	·	·	0%
N#C/C(=C(/O)c1ccco1)c1nc2ccccc2[nH]1	-2%	21	60%	3	?
CC(C)(C)Cc1nnc(NC(=O)c2ccco2)s1	·	32*	-7%	42*	·
CCS(=O)(=O)n1nc(-c2ccccc2)nc1N	4%	-2	31%	-2	2%
Fc1ccc(-c2cc(-c3cccs3)cc(-c3ccccc3)n2)cc1	·	-2	-2%	24	·
NNc1nc2cc3c(cc2s1)OCCO3	·	32*	71%	64*	·
CCOC(=O)C1CCN(c2cc3c(cc2NC(=O)c2ccccc2F)n(C)c(=O)n3C)CC1	-12%[46.1 µM]	0	0%	1	-13%[46.1 µM]
N=c1c2ccccc2nnn1-c1cccc(C(F)(F)F)c1	15%[46.1 µM]	25	-4%	20	-3%
Cc1ccc(NC(=O)Cn2c(=O)n(-c3ccccc3)c(=O)c3ccc(C(=O)NCc4ccc5c(c4)OCO5)cc32)c(C)c1	-25%[46.1 µM]	·	·	·	1%[46.1 µM]
Cn1cccc1C(=O)OCc1ccc(F)cc1	5%	19*	?	50	0%
Cc1c(C(=O)N2CCOCC2)c(S(=O)(=O)N2CCN(c3ccc(Cl)cc3)CC2)c(C)n1C	8%[46.1 µM]	1	-4%	3	8%[46.1 µM]
SMILES	Lassa entry inh	Cycloheximide cs	AMA1 RON2 block	Shiga toxin inh	Marburg entry inh
O=C(COc1cccc(Br)c1)N/N=C/c1ccc2c(c1)OCCO2	·	·	38%	·	·
O=C(Nc1ccc(F)cc1F)Nc1ccc(F)cc1F	?	30*	3%	86*	-23%[46.1 µM]
COC1=C[C@H](C(=O)N[C@H]2CCCC[C@H]2NC(C)=O)[C@@]2(C)Cc3ccccc3[C@@H]2CC1=O	·	·	·	·	-12%[14.2 µM]
CCc1ccc(C2CC(c3cccc(OC)c3)n3nc(N)nc3N2)cc1 (stereo unspecified)	·	-2	-3%	-6	·
COc1ccc(C(=O)N(C)c2ccccc2C(=O)NCCc2ccccc2)cc1	4µM*	2	0%	-5	?
Cc1cc(C)n2ncc(-c3cccc(Br)c3)c2n1	21%[46.1 µM]	65*	79%	55*	?
Cc1ccc(S(=O)(=O)N(C)CC(=O)O/N=C(\N)c2cccnc2)cc1	0%	·	-3%	·	20%
O=C(NC1CC1)C1CCN(C2CCN(C(=O)c3c(F)cccc3Cl)CC2)CC1	18%[46.1 µM]	-4	4%	-13	4%[46.1 µM]
CCN(CC(=O)Nc1c(F)cccc1F)C(=O)c1cc(S(=O)(=O)N2CCOCC2)ccc1N1CCCC1	4%	·	18%	·	-3%
O=c1c2[nH]c3cccc(Cl)c3c2ncn1CC1CCCO1 (stereo unspecified)	?	23*	-2%	49*	?
COc1ccc(-c2cc3c(=O)n(CC(=O)NCCCN4CCC(Cc5ccccc5)CC4)ncn3n2)cc1	·	23*	-2%	45*	·
O=C(Oc1ccc(/C=N/O)cc1)c1ccccc1	3%	23*	-13%	58	3%
COCCCNC(=O)COc1ccc(Cl)c(C)c1	9%	18*	-1%	32	?
CN(C)C(=O)c1cc(C(=O)c2ccccc2Cl)c[nH]1	19%	29*	-16%	28	?
Cc1cccc(OCCn2c(SCC(N)=O)nc3ccccc32)c1	12%[46.1 µM]	·	·	·	·
O=C(Cn1cnc2ccccc2c1=O)N1CCOCC1	0%	3	3%	2	?
CCCc1nc2ccccc2n2c(-c3ccccc3)c3c(=O)n(C)c(=O)n(C)c3c12	-28%[46.1 µM]	·	·	·	·
CCC(C)(C)c1nnc(NC(=O)c2cccc([N+](=O)[O-])c2)s1	-16%	14*	2%	76*	?
CCCCOC(=O)c1ccc(NC(=O)CC2NCCNC2=O)cc1 (stereo unspecified)	-14%[46.1 µM]	·	·	·	16%[46.1 µM]
COc1cccc(NC(=O)Nc2ccc3c(c2)OCO3)c1	·	40*	-8%	77*	·
CC(=O)Nc1ccc(NC(=O)CCNS(=O)(=O)c2cccc3nsnc23)cc1	24%[46.1 µM]	-1	2%	-11	?
CC(C)(C)C(=O)Cn1ncc(NC2CC2)c(Br)c1=O	4%	13*	7%	14	-3%
CC(=O)Cc1nsc(Nc2ccc(F)cc2)n1	0%	22	14%	65*	20%[46.1 µM]
COc1ccc(-c2cc(-c3cc(OC)ccc3O)[nH]n2)cc1	?	45*	0%	97*	?
CCCCNC(=O)c1cc(-c2ccc(OC)c(OC)c2)on1	·	14*	-2%	31	·
SMILES	Lassa entry inh	Cycloheximide cs	AMA1 RON2 block	Shiga toxin inh	Marburg entry inh
Cc1ccc(NC(=O)CN(C)CC(=O)Nc2ccc3c(c2)OCO3)cc1	·	·	46%	·	·
Cc1nc2c(c(=O)[nH]1)CSCC2	·	5	·	-5	·
CC(NC(=O)CCc1nnc(Cc2cccc(C(F)(F)F)c2)o1)C1CC1 (stereo unspecified)	2%[46.1 µM]	53*	1%	92*	?
COC(=O)C(Cc1cnc(Cl)s1)(C(=O)OC)c1ccc([N+](=O)[O-])cc1[N+](=O)[O-]	2%	-5	-18%	-25	?
CCCN1C(=O)S/C(=C/c2ccc(N3CCOCC3)o2)C1=O	18%[46.1 µM]	47*	-6%	66*	-6%[46.1 µM]
Cc1cc2nc(-c3ccc[nH]c3=O)n(Cc3ccccc3F)c2cc1C	12%	38*	1%	43*	?
